Rce1 inhib: inhibitors of yeast Ras-converting enzyme; Q03530; yeast membranes, quenched prenylated peptide cleavage fluorescence; calls only; 290,000 tested, 0.27% active; AID 2563;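 active = fall in fluorescence gain of 50% or more versus controls, with final raw signal at or below 3038400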
Target sequence (Q03530 whole entry, looked up): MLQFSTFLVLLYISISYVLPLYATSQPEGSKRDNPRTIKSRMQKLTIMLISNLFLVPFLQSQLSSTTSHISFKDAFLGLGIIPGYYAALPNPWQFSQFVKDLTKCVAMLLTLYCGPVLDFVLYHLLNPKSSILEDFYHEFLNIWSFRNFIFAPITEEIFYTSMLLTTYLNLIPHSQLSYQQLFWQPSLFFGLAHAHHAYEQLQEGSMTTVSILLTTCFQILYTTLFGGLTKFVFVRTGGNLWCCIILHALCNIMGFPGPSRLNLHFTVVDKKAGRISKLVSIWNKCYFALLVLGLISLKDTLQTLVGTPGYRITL
Efflux pump mplx: antifungal efflux pump inhibition, Nile Red retention. S. cerevisiae Candida pump triplex. inhibition, % at 10 µM. 330,000 tested, 0.44% active;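 active = plate passing quality check with inhibition over a set limit, or well fluorescence over plate mean plus 4 SD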;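 note: Nile Red retained in pooled yeast measured as flow cytometry median fluorescence; higher means more Nile Red kept so more efflux inhibition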
Rtt109 HAT inh: C. albicans Rtt109 histone acetyltransferase inhibition. Q5AAJ8. AID 540336. inhibition, % at 34.9 µM. purified Rtt109/Vps75, ThioGlo CoA-SH fluorescence, 4 h. 330,000 tested, 0.16% active;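 active = inhibition of at least 50% in every replicate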
ALR inh: blocks human ALR sulfhydryl oxidase activity | P55789 | purified ALR, DTT oxidation, H2O2 HRP-luminol luminescence | inhibition, % (test concentration not listed) | 290,000 tested, 3.8% active | AID 485317;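 active = mean replicate inhibition above about 79%, with every replicate also reaching it, limit read from the data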
Target sequence (P55789 whole entry, looked up): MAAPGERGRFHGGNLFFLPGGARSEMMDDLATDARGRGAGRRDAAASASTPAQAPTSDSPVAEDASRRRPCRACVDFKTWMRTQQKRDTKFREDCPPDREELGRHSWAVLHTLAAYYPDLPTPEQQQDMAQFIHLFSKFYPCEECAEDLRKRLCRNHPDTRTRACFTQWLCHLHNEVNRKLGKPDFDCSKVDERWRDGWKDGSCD
GRK2 aptamer HTS: inhibitors of human GRK2 displacing RNA aptamer; P25098; 330,000 tested, 0.59% active; bead flow cytometry, FAM-aptamer displacement from GRK2; inhibition of aptamer binding, % at 10 µM; AID 488847;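 active = inhibition of aptamer binding above 40%, roughly 3 SD of noise, on plates passing a quality check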;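 note: median bead fluorescence of bound FAM aptamer so fluorescent compounds give negative values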
HDAC3 inhib: human HDAC3 inhibition; recombinant HDAC3, fluorogenic peptide/trypsin coupled, fluorescence; inhibition, % at 8.3 µM; 320,000 tested, 0.15% active; in the data active = inhibition above about 26%, passing the limit was not always enough
Cmpd fluor yeast: flagged as fluorescent in efflux inhibitor counter-screen; AID 588517; fluorescence ratio to DMSO, % at 10 µM; 1,700 tested, 4% active; shares compounds with Efflux pump mplx; S. cerevisiae AD/pABC3, compound fluorescence, flow cytometry;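 active = fluorescence ratio to DMSO above its plate's cutoff, the plate mean ratio plus 5 SD, cut at about 210% in these data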;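 note: unstained yeast with no Nile Red so the signal is compound autofluorescence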
CaMdr1 efflux inh: inhibitors of Candida albicans Mdr1 efflux pump. 1,700 tested, 1% active. inhibition, % at 10 µM. shares compounds with Efflux pump mplx. AID 588518. S. cerevisiae AD/CaMDR1, Nile Red efflux, flow cytometry; in the data active = inhibition above about 26%;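 note: higher means more Nile Red retained so more efflux inhibition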
Cdr2 pump inh: inhibitors of Candida albicans Cdr2 efflux pump; Nile Red retention ratio vs DMSO, % at 10 µM; 1,700 tested, 4% active; AID 588520; shares compounds with Efflux pump mplx; S. cerevisiae AD/CaCDR2, Nile Red retention, flow cytometry; in the data active = Nile Red retention ratio vs DMSO above about 190%;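 note: higher ratio means more blocking of Cdr2 efflux of the dye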
Cdr1 pump inh: blocks the Candida albicans Cdr1 efflux pump in yeast | shares compounds with Efflux pump mplx | S. cerevisiae AD/CaCDR1, Nile Red efflux, flow cytometry | inhibition, % at 10 µM | 1,700 tested, 1% active | AID 588522;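 active = inhibition above the screen-wide mean plus twice its standard deviation, cut at about 32% in these data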
A number is an active result; n = inactive; u = inconclusive; x = no result shown. Sampled rows, rich in hits. Any-hit rate of the full collection: about 4.5%.

SMILES	Rce1 inhib	Efflux pump mplx	Rtt109 HAT inh	ALR inh	GRK2 aptamer HTS	HDAC3 inhib	Cmpd fluor yeast	CaMdr1 efflux inh	Cdr2 pump inh	Cdr1 pump inh
CC(C)n1nnnc1SCC(=O)Nc1cccc(F)c1	n	x	n	x	x	x	x	x	x	x
Cc1ccc(NC(=O)C[n+]2cc(-c3ccc(C)cc3)n3c2CCC3)cc1	n	n	n	x	n	n	n	n	n	n
Cc1cc2c([nH]c3ccccc32)c2c1OC(C)(C)C=C2	n	1.5	n	n	n	n	n	n	n	n
N#CC(C#N)=C1C=C2C=C(N3CCCCCC3)CCC2CC1 (centres undefined)	x	x	n	x	x	x	258	n	271	n
CCN(CC)S(=O)(=O)c1ccc(NC(=O)Nc2cccc(C(F)(F)F)c2)cc1	n	n	n	n	n	u	x	x	x	x
Cc1cc(C(=O)CSc2nc(N)cc(N)n2)c(C)n1C1CC1	n	n	n	n	n	n	x	x	x	x
Cc1ccc2c(cnn2C(=O)CCC(=O)NC2CCCCC2)c1	n	n	n	n	n	n	x	x	x	x
Cc1ccc(NC(=O)Cc2ccccc2F)cc1S(=O)(=O)N1CCCCCC1	x	n	n	n	n	u	x	x	x	x
O=C(CSc1nnc(-c2ccccc2)o1)N1CCN(c2ccccc2)CC1	n	0.8	n	n	n	n	n	n	n	n
Cc1cccc(NC(=O)c2cc3cc([N+](=O)[O-])ccc3s2)n1	n	1.1	n	n	n	n	n	n	n	n
O=C(Nc1cc(Cl)ccc1N1CCOCC1)c1ccc(=O)[nH]c1	x	n	n	n	n	n	x	x	x	x
CC(=O)Nc1ccc(NS(=O)(=O)c2cccc3ccccc23)cc1	n	n	n	n	n	n	x	x	x	x
O=c1cc(COc2ccc(Cl)c(Cl)c2)nc2sccn12	x	0.9	n	n	n	n	n	n	n	n
Cc1ccc2nc(N(CCCN(C)C)C(=O)c3ccc(S(=O)(=O)N(C)C)cc3)sc2c1	n	n	n	n	n	n	x	x	x	x
Cc1ccc(NC(=S)NN(C)c2nc(C)cnc2C)cc1	n	9.6	n	n	n	n	n	n	n	n
Cc1ccc(C(=O)COc2ccccc2-c2ccccc2)cc1C	n	12.6	n	n	n	n	n	n	n	n
CC1(CO)COC(c2ccccc2)=N1 (centres undefined)	n	n	n	n	n	n	x	x	x	x
O=c1c2ccccc2nnn1Cc1cccc2ccccc12	n	n	n	n	n	n	x	x	x	x
O=C(CCC(=O)c1ccc(Cl)cc1)NCc1ccccc1	n	n	n	n	n	n	x	x	x	x
COc1ccc(S(=O)(=O)N2CCOC2CNC(=O)C(=O)NCc2ccccc2OC)cc1 (centres undefined)	n	1.1	n	n	n	n	n	n	n	n
O=C1c2ccccc2C(=O)c2c(O)c(O)cc(O)c21	x	n	n	x	n	x	x	x	x	x
COc1ccc(/C=C2\CN(Cc3ccccc3)C/C(=C\c3ccc(OC)c(O)c3)C2=O)cc1O	n	n	n	x	n	n	x	x	x	x
O=[N+]([O-])c1cc(C(F)(F)F)ccc1NCCc1ccccn1	n	0.9	n	n	n	n	n	n	n	n
N/N=C(/Cc1nc2ccccc2[nH]1)c1ccc([N+](=O)[O-])cc1	n	n	n	x	n	n	x	x	x	x
O=C(NN=C1CCCCC1)Nc1ccccc1Cl	n	n	n	n	n	n	x	x	x	x
CCC1=C(OC(=O)N(CC)CC)N2C(=O)OC(=NCCc3c[nH]c4ccccc34)[C@]2(Cc2ccccc2)[C@H]2C1=CC[C@H]1C(=O)N(CC(=O)OC)C(=O)[C@H]12	n	7.3	n	n	n	u	n	n	n	n
CCOc1ccc(N2C(=O)CC(N(C)Cc3ccccc3)C2=O)cc1 (centres undefined)	n	15.2	n	n	n	n	n	n	n	n
CCSc1nnc(NC(NC(C)=O)(C(F)(F)F)C(F)(F)F)s1	n	13.8	n	n	n	n	n	n	n	n
COc1cc(C)c(S(=O)(=O)N2CCOCC2)cc1C(C)C	n	n	n	n	n	n	x	x	x	x
Cc1ccc(C(=O)Nc2ncc3c(n2)CC(c2ccco2)CC3=O)cc1 (centres undefined)	n	9.0	n	n	n	n	n	n	n	n

Source: PubChem BioAssay (several laboratories)
